Measured values taken from the supplement of paper PMC3545927.
The list shows a part of the results. The hit rate among all sequences tested is not known here.

B1: HC721 (peptide)
chain: CATPCTCGSSAGNASASA
B2: HC1015 (peptide)
chain: CAEECSQHLPAGNASASA
B3: FS-949 (peptide)
chain: CAPRARKNRSAGNASASA
B4: FS-942 (peptide)
chain: CALRARKNRSAGNASASA
B5: FS-229 (peptide)
chain: CAEEIRVNRSAGNASASA
B6: FS-1053 (peptide)
chain: CAPRARSRRSAGNASASA
B7: HC930 (peptide)
chain: CALRAYMNTPAGNASASA
B8: FS-74 (peptide)
chain: CAPRAAERRSAGNASASA
B9: HC1878 (peptide)
chain: CATTTCSGSWAGNASASA
B10: FS-1498 (peptide)
chain: CATTTRKNRSAGNASASA
B11: HC2235 (peptide)
chain: CAEVVTSTHVAGNASASA
B12: HC1528 (peptide)
chain: CAVCGDDLVVAGNASASA
B13: HC1530 (peptide)
chain: CADLVVICESAGNASASA
B14: HC836 (peptide)
chain: CAPPGSVTVPAGNASASA
B15: HC2154 (peptide)
chain: CAKVVTSTWVAGNASASA
B16: HC68 (peptide)
chain: CATTPCMGSWAGNASASA
B17: HC67 (peptide)
chain: CATTPCWGSWAGNASASA
B18: HC65 (peptide)
chain: CATTPCIGSWAGNASASA
B19: FS-243 (peptide)
chain: CAGKSRNKRQAGNASASA
B20: FS-2630 (peptide)
chain: CAEKRRSADIAGNASASA
B21: FS-1184 (peptide)
chain: CAAMGRGKRQAGNASASA
B22: HC1114 (peptide)
chain: CAGPGEGAVQAGNASASA
B23: FS-1612 (peptide)
chain: CASDSRHSRQAGNASASA
B24: FS-579 (peptide)
chain: CAALDRTKRQAGNASASA
B25: FS-1520 (peptide)
chain: CAEKTRHARQAGNASASA
B26: HC1089 (peptide)
chain: CAAGVAGALVAGNASASA
B27: HC944 (peptide)
chain: CAHIDAHFLSAGNASASA
B28: HC246 (peptide)
chain: CAGCSFSIFLAGNASASA

Target: furin, P09958
Test: furin cleavage Z-score vs untreated control; higher = more cleavage, active = 3.5 or more, inactive = 1 or less, 8 variable residues between constant flanks
Method in brief: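 The cleavage Z-score was derived for purified furin acting on 8-mer peptides held on magnetic beads and fused to a cDNA oligonucleotide. Digests lasted 7.5, 15 or 30 min at 1:10 enzyme:substrate in 50 mM HEPES pH 7.5 with CaCl2 and NaCl. Sequencing counts of released DNA, log-transformed against furin-free reactions, were lowess-adjusted and scaled by median absolute deviation.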

Chain of furin, P09958 (P09958 whole entry): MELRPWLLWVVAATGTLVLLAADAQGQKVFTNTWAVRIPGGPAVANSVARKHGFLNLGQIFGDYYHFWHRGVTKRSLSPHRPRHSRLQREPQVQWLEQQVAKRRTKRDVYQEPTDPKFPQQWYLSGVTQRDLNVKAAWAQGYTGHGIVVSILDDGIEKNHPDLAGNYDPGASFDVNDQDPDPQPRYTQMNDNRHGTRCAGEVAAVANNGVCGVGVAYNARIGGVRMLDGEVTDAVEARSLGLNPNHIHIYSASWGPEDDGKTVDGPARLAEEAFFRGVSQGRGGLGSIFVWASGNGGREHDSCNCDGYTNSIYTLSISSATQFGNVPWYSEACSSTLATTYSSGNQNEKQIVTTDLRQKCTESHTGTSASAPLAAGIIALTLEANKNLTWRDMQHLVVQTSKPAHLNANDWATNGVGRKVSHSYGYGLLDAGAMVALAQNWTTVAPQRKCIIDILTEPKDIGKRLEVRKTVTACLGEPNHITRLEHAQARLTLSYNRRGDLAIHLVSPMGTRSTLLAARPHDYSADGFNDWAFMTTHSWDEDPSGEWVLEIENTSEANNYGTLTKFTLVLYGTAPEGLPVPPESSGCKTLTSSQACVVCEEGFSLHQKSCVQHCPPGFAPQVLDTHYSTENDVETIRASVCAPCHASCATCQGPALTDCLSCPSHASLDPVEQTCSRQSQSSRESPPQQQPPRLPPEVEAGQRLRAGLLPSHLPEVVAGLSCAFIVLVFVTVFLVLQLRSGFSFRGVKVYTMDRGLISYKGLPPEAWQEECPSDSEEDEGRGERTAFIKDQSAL

Sequence	furin cleavage Z-score (7.5 min)	furin cleavage Z-score (15 min)	furin cleavage Z-score (30 min)
B1	-1.49 (inactive)	-2.13 (inactive)	-1.32 (inactive)
B2	0.447 (inactive)	0.0813 (inactive)	-0.935 (inactive)
B3	12.3 (active)	12.6 (active)	8.81 (active)
B4	8.1 (active)	8.12 (active)	6.93 (active)
B5	2.33	0.724 (inactive)	1.69
B6	9.77 (active)	10.8 (active)	8.95 (active)
B7	0.0194 (inactive)	-1.18 (inactive)	0.0807 (inactive)
B8	-1.2 (inactive)	-1.99 (inactive)	-1.56 (inactive)
B9	-0.962 (inactive)	0.367 (inactive)	-0.313 (inactive)
B10	8.64 (active)	11 (active)	7.73 (active)
B11	-0.582 (inactive)	0.167 (inactive)	-1.55 (inactive)
B12	-2.27 (inactive)	-1.44 (inactive)	-0.381 (inactive)
B13	0.357 (inactive)	-1.48 (inactive)	1.02
B14	0.584 (inactive)	0.308 (inactive)	-0.638 (inactive)
B15	-1.02 (inactive)	1.09	-1.67 (inactive)
B16	1.12	0.786 (inactive)	-0.593 (inactive)
B17	0.261 (inactive)	1.14	1.23
B18	0.499 (inactive)	3.77 (active)	2
B19	10.4 (active)	10.6 (active)	10.1 (active)
B20	-0.771 (inactive)	-1.51 (inactive)	-0.666 (inactive)
B21	9.02 (active)	8.89 (active)	8.8 (active)
B22	-0.225 (inactive)	-1.41 (inactive)	-1.21 (inactive)
B23	0.00727 (inactive)	0.0993 (inactive)	0.17 (inactive)
B24	11.8 (active)	12.8 (active)	11 (active)
B25	8.09 (active)	8.28 (active)	7.03 (active)
B26	-0.652 (inactive)	-0.752 (inactive)	0.946 (inactive)
B27	-0.528 (inactive)	-1.68 (inactive)	-0.674 (inactive)
B28	-1.55 (inactive)	-1.86 (inactive)	0.305 (inactive)
